Measured values reported in PubChem BioAssay (EPA / NIEHS).
Inconclusive results are not listed. Some compounds were tested as several samples or in several runs, with calls that do not always agree. Active and inactive are the calls of the source. The calls were made as follows, unless noted: active = hit-call score of the fitted dose curve at least 0.9, where 1 is the maximum; inactive = score below 0.9.

Tests used:
[1] = TOX21_PR_LUC_Followup_Agonist_viability: Viability Assessment in the Tox21 HEK293 Progesterone Receptor (PR) Agonism Luciferase Follow-Up Assay (AID 2283941; active = hit-call score of the fitted dose curve at least 0.9, where 1 is the maximum;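 also: loss of signal means cytotoxicity so actives lower viability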)
Procedure, shortened: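 Multiplexed viability endpoint of the PR agonist luciferase follow-up: HEK293-PR-A-luc cells treated 16 h at 37C, with viability scored as decrease in CellTiter-Glo ATP signal.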

[2] = target: Nucleoli Translocation, AR (gene 367) (UniProt P10275); assay: UPITT_HCI_U2OS_AR_TIF2_Nucleoli_Antagonist: University of Pittsburgh U2OS Androgen Receptor-Transcriptional Intermediary Factor 2 (AR-TIF2) Antagonism High Content Imaging Assay for Nucleoli Translocation (AID 2283997; active = hit-call score of the fitted dose curve at least 0.9, where 1 is the maximum)
Procedure, shortened: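 Compounds are added at 20 uM final concentration in 0.2% DMSO to U2OS cells carrying AR-RFP and TIF2-GFP fusions. Nucleolar AR-RFP fluorescence is then quantified by automated imaging. Antagonism is fitted positively against DHT baseline.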

[3] = target: Nucleoli Translocation, AR (gene 367) (UniProt P10275); assay: UPITT_HCI_U2OS_AR_TIF2_Nucleoli_Agonist: University of Pittsburgh U2OS Androgen Receptor-Transcriptional Intermediary Factor 2 (AR-TIF2) Agonism High Content Imaging Assay for Nucleoli Translocation (AID 2283998; active = hit-call score of the fitted dose curve at least 0.9, where 1 is the maximum)
Procedure, shortened: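 Nucleolar translocation of AR-RFP, with TIF2-GFP coexpressed in human osteosarcoma U2OS, imaged by high-content fluorescence. Compounds tested singly at 20 uM final, confirmed in triplicate, then titrated 0.195–50 uM final; gain-of-signal relative to DMSO.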

[4] = target: Ratio of Nucleoli Translocation and Cytoplasm, AR (gene 367) (UniProt P10275); assay: UPITT_HCI_U2OS_AR_TIF2_Nucleoli_Cytoplasm_Ratio_Antagonist: University of Pittsburgh U2OS Androgen Receptor-Transcriptional Intermediary Factor 2 (AR-TIF2) Antagonism High Content Imaging Assay for Ratio of Nucleoli Translocation and Cytoplasm (AID 2283999; active = hit-call score of the fitted dose curve at least 0.9, where 1 is the maximum;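 also: antagonists lower the DHT-driven ratio of nucleolar to cytoplasmic red signal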)
Procedure, shortened: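 Compounds were added to U2OS cells carrying red-fluorescent AR and green-fluorescent TIF2, first at 20 uM, with hits confirmed in triplicate and titrated from 0.195 to 50 uM. Nucleolar versus cytoplasmic AR-RFP fluorescence was then quantified by imaging, with analysis relative to DHT.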

[5] = target: Ratio of Nucleoli Translocation and Cytoplasm, AR (gene 367) (UniProt P10275); assay: UPITT_HCI_U2OS_AR_TIF2_Nucleoli_Cytoplasm_Ratio_Agonist: University of Pittsburgh U2OS Androgen Receptor-Transcriptional Intermediary Factor 2 (AR-TIF2) Agonism High Content Imaging Assay for Ratio of Nucleoli Translocation and Cytoplasm (AID 2284000; active = hit-call score of the fitted dose curve at least 0.9, where 1 is the maximum;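 also: hits raise the red nucleolar to cytoplasm ratio above vehicle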)
Procedure, shortened: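 Human osteosarcoma U2OS line, AR-RFP plus TIF2-GFP; compounds 0.195–50 uM final, 0.5% DMSO. Readout: nucleolar/cytoplasmic RFP ratio by HCI, positive direction vs DMSO baseline.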

PGR (gene 5241) [6] = target: PGR (gene 5241) (UniProt P06401); assay: TOX21_PR_BLA_Followup_Antagonist_ratio: Tox21 HEK293 Progesterone Receptor (PR) Antagonism Beta-lactamase Follow-Up Assay, Ratio (AID 2283934; active = hit-call score of the fitted dose curve at least 0.9, where 1 is the maximum;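 also: PR-UAS-bla HEK293T cells stimulated with 1 nM R5020 agonist for 16 hr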)
Procedure, shortened: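 Cells are plated, rested 6 hr, then dosed with test compound in DMSO and challenged with 1 nM promegestone. After 16 hr incubation, substrate loading for 2 h at room temperature precedes fluorescence reading; viability is measured in the same wells.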

[7] = TOX21_PR_BLA_Followup_Agonist_viability: Viability Assessment in the Tox21 HEK293 Progesterone Receptor (PR) Agonism Beta-lactamase Follow-Up Assay (AID 2283935; active = hit-call score of the fitted dose curve at least 0.9, where 1 is the maximum;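 also: signal loss means lower viability so actives are cytotoxic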)
Procedure, shortened: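 Cells were plated in medium with 2% charcoal-stripped FBS and rested 6 hr. Compounds in DMSO were then added for 16 hr at 37C, followed by the FRET substrate step and CellTiter-Glo luminescence after 30 min.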

PGR (gene 5241) [8] = target: PGR (gene 5241) (UniProt P06401); assay: TOX21_PR_LUC_Followup_Antagonist: Tox21 HEK293 Progesterone Receptor (PR) Antagonism Luciferase Follow-Up Assay (AID 2283938; active = hit-call score of the fitted dose curve at least 0.9, where 1 is the maximum;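 also: curve fitted upward as signal gain over DMSO baseline despite antagonist label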)
Procedure, shortened: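 Luminescence from ONE-Glo was measured 30 min after reagent addition, following 16 h exposure of HEK293-PR-A-luc cells (3,000/well, plated 5 h earlier) to DMSO-dissolved compounds at 37C; DMSO served as baseline.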

[9] = CCTE_Shafer_MEA_acute_firing_rate_mean: CCTE's Neural Acute Assay for Mean Firing Rate, Shafer Lab (AID 2284009);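 also: analyzed for loss of signal so actives lower firing rate relative to DMSO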
Procedure, shortened: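 Rat cortical neuron cultures matured to DIV 13 or 15, equilibrated 20 min at 37 C, then recorded 40 min for baseline. Compound (0.03-40 uM) added and a further 40 min recorded; percent change in mean firing rate calculated per well.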

[10] = CCTE_Shafer_MEA_acute_burst_number: CCTE's Neural Acute Assay for Single-Electrode Bursts, Shafer Lab (AID 2284013)
Procedure, shortened: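 Percent change in single-electrode burst number per well, from 40-min recordings taken before and after adding compound (0.03-40 uM) to primary rat cortical neurons on MEA plates at DIV 13 or 15, 37 C.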

[11] = CCTE_Shafer_MEA_acute_burst_duration_mean: CCTE's Neural Acute Assay for Mean Burst Duration, Shafer Lab (AID 2284014);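 also: hits are decreases in mean burst duration relative to DMSO controls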
Procedure, shortened: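 Rat cortical cultures, DIV 13/15; 40 min baseline, then 40 min with compound (0.03-40 uM), 37 C. Spikes: 300-5000 Hz band-pass, 8x rms threshold. Read-out: % change in mean single-electrode burst duration, DMSO-referenced, loss direction.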

[12] = CCTE_Shafer_MEA_acute_interburst_interval_mean: CCTE's Neural Acute Assay for Mean Interburst Interval, Shafer Lab (AID 2284016);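 also: percent change of mean interburst interval versus each well's own pre-dose baseline; curves fitted for decrease in interburst interval relative to DMSO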
Procedure, shortened: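 MEA recording of spontaneous network bursting in primary rat cortical cultures; mean interburst interval was compared before and after a 40-min compound exposure (0.03-40 uM) and expressed as percent change, relative to DMSO.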

[13] = CCTE_Shafer_MEA_acute_burst_percentage_mean: CCTE's Neural Acute Assay for Percentage of Spikes in a Burst, Shafer Lab (AID 2284017)
Procedure, shortened: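 Compounds were tested at 0.03-40 uM on primary rat cortical neuron networks grown over microelectrodes, with at least three wells per compound. Spontaneous firing was recorded for 40 min before and 40 min after dosing, and the change in burst percentage was computed per well.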

[14] = CCTE_Shafer_MEA_acute_burst_percentage_std: CCTE's Neural Acute Assay for Standard Deviation of Burst Percentage, Shafer Lab (AID 2284018);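 also: fitted in the negative direction so actives lower burst percentage SD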
Procedure, shortened: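 Rat primary cortical neurons on 48-well MEAs, DIV 13 or 15, 37 C. 40-min baseline then 40-min recording with compound (0.03-40 uM); well-level SD of per-electrode burst spike percentage, expressed as percent change from baseline.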

[15] = CCTE_Shafer_MEA_acute_per_network_burst_spike_number_mean: CCTE's Neural Acute Assay for Average Number of Spikes in a Network Burst, Shafer Lab (AID 2284019)
Procedure, shortened: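 Rat cortical cultures, DIV 13/15; spike threshold 8x rms noise, 300-5000 Hz band-pass, 12.5 kHz sampling; wells need >/= 10 active electrodes. Compound 0.03-40 uM, 40 min, 37 C; % change vs own baseline, DMSO negative control.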

[16] = CCTE_Shafer_MEA_acute_per_network_burst_spike_number_std: CCTE's Neural Acute Assay for Standard Deviation of Number of Spikes in a Network Burst, Shafer Lab (AID 2284020);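 also: fitted for decrease in spike-number SD versus DMSO so actives lower it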
Procedure, shortened: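 Rat cortical cultures, DIV 13/15, 37 C; 20-min stabilisation, 40-min baseline, compound 0.03-40 uM, 40-min re-record. Spikes detected at 8x rms noise (300-5000 Hz band-pass). Readout: % change from baseline in per-burst spike-number SD.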

[17] = CCTE_Shafer_MEA_acute_network_burst_percentage: CCTE's Neural Acute Assay for Percentage of Network Bursts, Shafer Lab (AID 2284022);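 also: curves fitted for loss so actives lower network burst percentage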
Procedure, shortened: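 Network burst percentage (spikes in network bursts divided by total spikes) recorded at 37 C over 40 min baseline and 40 min after compound, 0.03-40 uM, in rat cortical cultures at DIV 13 or 15. Analysed as percent change from baseline versus DMSO.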

[18] = CCTE_Shafer_MEA_acute_cross_correlation_area: CCTE's Neural Acute Assay for Area of Cross Correlation, Shafer Lab (AID 2284024);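 also: area under pooled inter-electrode spike cross-correlation near zero lag as percent change from own baseline; curves fitted for loss of cross-correlation area so actives lower synchrony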
Procedure, shortened: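 Percent change in well-wide cross-correlation area (window around zero lag) between 40 min baseline and 40 min post-compound recordings, 37 C; rat cortical cultures on MEA at DIV 13 or 15, dosed 0.03-40 uM, wells needing >/= 10 active electrodes.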

[19] = CCTE_Shafer_MEA_acute_cross_correlation_HWHM: CCTE's Neural Acute Assay for Cross Correlation at Half Width at Half Maximum, Shafer Lab (AID 2284026);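 also: percent change per well from pre-dose baseline in spike cross-correlogram half width; hits are a decrease in cross-correlogram half width relative to DMSO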
Procedure, shortened: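 Per-well percent change in cross-correlogram half width at half maximum, derived from 40-min recordings before and after compound (0.03-40 uM) at 37 C. Cultures were rat cortical neurons, DIV 13 or 15, with adaptive spike detection at 8x rms.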

Measured: AC50

Sequence of Ratio of Nucleoli Translocation and Cytoplasm, AR (gene 367) (P10275 whole entry, looked up): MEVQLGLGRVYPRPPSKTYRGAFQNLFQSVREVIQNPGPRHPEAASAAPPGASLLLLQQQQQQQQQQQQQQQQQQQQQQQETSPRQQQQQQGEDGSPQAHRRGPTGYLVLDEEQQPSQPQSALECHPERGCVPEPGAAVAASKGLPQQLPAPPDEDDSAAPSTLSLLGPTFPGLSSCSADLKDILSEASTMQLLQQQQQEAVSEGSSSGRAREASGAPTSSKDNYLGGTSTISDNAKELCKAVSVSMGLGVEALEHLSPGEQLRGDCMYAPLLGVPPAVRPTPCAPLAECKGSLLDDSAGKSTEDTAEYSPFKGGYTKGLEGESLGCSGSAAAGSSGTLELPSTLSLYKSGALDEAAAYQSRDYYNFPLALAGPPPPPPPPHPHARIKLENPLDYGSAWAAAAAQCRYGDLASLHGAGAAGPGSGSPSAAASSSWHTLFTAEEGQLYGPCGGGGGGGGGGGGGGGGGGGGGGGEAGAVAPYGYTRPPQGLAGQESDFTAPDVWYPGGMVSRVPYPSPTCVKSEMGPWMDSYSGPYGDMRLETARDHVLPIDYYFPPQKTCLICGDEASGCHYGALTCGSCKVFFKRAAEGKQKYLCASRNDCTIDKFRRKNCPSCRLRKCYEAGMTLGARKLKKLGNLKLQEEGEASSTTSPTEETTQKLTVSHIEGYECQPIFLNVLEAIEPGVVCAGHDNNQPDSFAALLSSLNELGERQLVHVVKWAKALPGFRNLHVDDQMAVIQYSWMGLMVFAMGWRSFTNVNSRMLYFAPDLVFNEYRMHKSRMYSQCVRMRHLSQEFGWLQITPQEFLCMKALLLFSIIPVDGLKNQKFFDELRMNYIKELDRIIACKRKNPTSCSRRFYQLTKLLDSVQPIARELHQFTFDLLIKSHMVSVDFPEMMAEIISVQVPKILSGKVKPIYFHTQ
Sequence of Nucleoli Translocation, AR (gene 367) (P10275 whole entry, looked up, the tested form may be a part): as the sequence (P10275 whole entry, looked up) above
Sequence of PGR (gene 5241) (P06401 whole entry, looked up): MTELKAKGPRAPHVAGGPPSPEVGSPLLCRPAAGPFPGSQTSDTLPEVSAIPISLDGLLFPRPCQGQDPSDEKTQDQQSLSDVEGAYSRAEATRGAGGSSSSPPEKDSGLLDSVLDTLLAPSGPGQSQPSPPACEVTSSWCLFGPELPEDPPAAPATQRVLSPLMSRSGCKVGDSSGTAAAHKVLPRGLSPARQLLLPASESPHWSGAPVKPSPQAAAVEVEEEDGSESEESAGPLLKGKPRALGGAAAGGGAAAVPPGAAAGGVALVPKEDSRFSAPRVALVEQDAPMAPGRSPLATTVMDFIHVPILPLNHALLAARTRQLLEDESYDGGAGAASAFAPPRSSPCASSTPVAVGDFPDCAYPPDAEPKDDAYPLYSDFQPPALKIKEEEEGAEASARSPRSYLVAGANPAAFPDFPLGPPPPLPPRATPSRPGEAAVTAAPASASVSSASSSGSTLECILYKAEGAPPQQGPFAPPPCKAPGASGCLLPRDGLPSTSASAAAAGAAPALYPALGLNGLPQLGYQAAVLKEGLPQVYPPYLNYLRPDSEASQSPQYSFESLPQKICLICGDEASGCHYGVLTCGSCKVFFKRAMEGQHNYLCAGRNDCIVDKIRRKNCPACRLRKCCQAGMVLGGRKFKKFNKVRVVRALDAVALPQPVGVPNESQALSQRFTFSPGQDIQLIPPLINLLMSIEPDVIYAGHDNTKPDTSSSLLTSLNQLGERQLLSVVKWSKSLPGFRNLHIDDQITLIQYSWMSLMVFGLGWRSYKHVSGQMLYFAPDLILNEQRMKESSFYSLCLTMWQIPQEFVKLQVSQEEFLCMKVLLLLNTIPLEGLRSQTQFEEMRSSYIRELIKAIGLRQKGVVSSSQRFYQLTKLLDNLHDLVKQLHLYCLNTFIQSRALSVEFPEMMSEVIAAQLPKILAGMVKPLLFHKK

O=C(CBr)Nc1ccc(Cl)cc1C(=O)c1ccccc1F
inactive: [1]

C[C@]12Cc3cn[nH]c3C[C@@H]1CC[C@@H]1[C@@H]2CC[C@@]2(C)[C@H]1CC[C@]2(C)O
inactive: [1]

ClC1=C(Cl)[C@]2(Cl)[C@H]3[C@H]([C@H](Cl)C(Cl)[C@@H]3Cl)[C@@]1(Cl)C2(Cl)Cl (some centres not stated)
inactive: [2] | [3] | [4] | [5]

CC1COC2(c3ccccc3Cl)c3cc(Cl)ccc3NC(=O)CN12 (configuration not stated)
inactive: PGR (gene 5241) [6] | [7] | PGR (gene 5241) [8]

CP(=O)(O)CCC(N)C(=O)O (configuration not stated)
active: [11] 35 µM
inactive: [9] | [10] | [12] | [13] | [14] | [15] | [16] | [17] | [18] | [19]

O=c1[nH]c2c(c(=O)n1C1CCCCC1)CCC2
inactive: [2] | [3] | [5]

O=C(O)CNCP(=O)(O)O
not listed: [1] | [2] | [3] | [4] | [5] | PGR (gene 5241) [6] | [7] | PGR (gene 5241) [8]
inactive: all other assays above

CCCCC(CC)COC(=O)c1cc(Br)c(Br)c(Br)c1Br (configuration not stated)
inactive: [2] | [3] | [4] | [5]

Clc1c(Cl)c(Cl)c2c(c1Cl)Oc1c(Cl)c(Cl)c(Cl)c(Cl)c1O2
inactive: [3] | [4] | [5]

C[C@]12CC[C@H]3[C@@H](CCC4=CC(=O)CC[C@@H]43)[C@@H]1CC[C@@H]2OC(=O)CCC1CCCCC1
inactive: PGR (gene 5241) [6] | [7] | PGR (gene 5241) [8] | [1]

CP(=O)(O)CC[C@H](N)C(=O)O
active: [19] 36.5 µM
inactive: [9] | [10] | [11] | [12] | [13] | [14] | [15] | [16] | [17] | [18] | [19]
